# Out of some 360,000 compounds screened, about 3,700 (1%) were called active. Inconclusive results (about 2%) are left out.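 Rule for the calls: active = normalized GFP-positive differentiation at or above the plate's own cutoff, the solvent-only control mean plus 3 SD; inconclusive = no clear call, values can overlap the other calls; inactive = the rest.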 The list comes from a sample in which actives are over-represented; it also holds similar structures and randomly drawn compounds.
# Experiment: induction of myeloid progenitor differentiation, primary screen, cell-based, flow cytometry, MLPCN library (AID 624256);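 for GFP+ MAC1+ double positive: cells exposed to compound for four days before flow analysis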;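 for normalized GFP-positive differentiation: cells exposed to compound for four days before flow analysis; 0% = DMSO wells and 100% = fulvestrant positive control at 5 µM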
# Details: ER-HoxA9 myeloid progenitors, lysozyme-GFP differentiation, at 10 µM; GFP+ MAC1+ double positive: measured here: differentiation confirmed by MAC1 staining, stronger effect = higher value; normalized GFP-positive differentiation: stronger effect = higher value
SMILES,GFP+ MAC1+ double positive,outcome,normalized GFP-positive differentiation
Cc1cc(O)c(C2(O)C(=O)Nc3ccccc32)cc1C (stereo unspecified),0.4%,inactive,–
CCCCCn1nnnc1-c1nc2cc3ccccc3cc2[nH]c1=O,1.8%,inactive,–
CC1(C(=O)Nc2ccc3c(c2)OCCO3)CSCC(=O)N1CCOc1ccccc1 (stereo unspecified),3.3%,inactive,–
CC1(C(=O)NCc2ccccc2)CSCC(=O)N1CCCN1CCOCC1 (stereo unspecified),4%,inactive,–
CC(C)OC(=O)c1ccc(NCc2cc(O)ccc2O)cc1Cl,7.3%,–,354% (active)
O=C(NCc1ccccc1Cl)C(=O)NCC1CCCN1S(=O)(=O)c1cccs1 (stereo unspecified),0.7%,inactive,–
CC1(C)OC(=O)C2=C(C[C@@H](C3CCCCC3)O[C@@H]2c2ccc(Cl)cc2)O1,0.8%,inactive,–
CC(C)(C)OC(=O)CNC(=O)c1[nH]cnc1C(=O)N[C@@H](Cc1ccccc1)C(=O)OCc1ccccc1,10%,–,21.4% (active)
Cc1cc(NC(=O)CSc2nc3c(cc2C#N)CCCCC3)no1,0%,inactive,–
Cc1cc2nc(-c3ccc(Cl)cc3)c(Cc3cccc(F)c3)n2c(C)c1Br,1.3%,inactive,–
COc1ccc(S(=O)(=O)N2CCOCC2)cc1C(=O)NC1CCCCC1,0.6%,inactive,–
FC(F)(F)Oc1ccccc1C(c1nnnn1C1CCCCC1)N1CCN(C/C=C/c2ccccc2)CC1 (stereo unspecified),1.6%,inactive,–
Cc1ccccc1S(=O)(=O)N1[C@@H](c2cccc(Cl)c2)C(C(=O)OC(C)(C)C)=CC[C@H]1c1ccc(Cl)cc1,0.4%,inactive,–
O=C(O)Cc1ccc(-c2ccccc2)cc1,2.6%,–,92.4% (active)
Cc1ccc2c(c1)c1ncn(Cc3ccc(F)cc3)c(=O)c1n2C,2.8%,–,18% (active)
COC(=O)C[C@@H]1C=C[C@@H](NC(=O)c2cccnc2)[C@@H](CO)O1,1.2%,inactive,–
CCOC(=O)C1=CCC2C(=O)N(Cc3ccccc3)C(=O)C12 (stereo unspecified),1.7%,inactive,–
Cc1ccc(C2CC(c3cccc(NS(C)(=O)=O)c3)=NN2S(C)(=O)=O)cc1 (stereo unspecified),0.5%,inactive,–
CCCCc1nc2ccc(F)cc2cc1C,0.5%,inactive,–
CCc1nc2ccc(C(=O)NC3CCN(Cc4ccccc4)CC3)cn2c1N(C)CCN1CCOCC1,1.3%,inactive,–
CCc1nc2c(OCC(N)=O)cccn2c1N(C)C(=O)c1ccc(OC)cc1,1.1%,inactive,–
CCOC(=O)c1cc2cc(OC)ccc2n1C1CCN(C)CC1,0.3%,inactive,–

SMILES,GFP+ MAC1+ double positive,outcome,normalized GFP-positive differentiation
Cc1ccc(Cl)c(OCC(=O)N2CCc3ccccc3C2)c1,0.3%,inactive,–
CN1OC[C@@H]2CN(C(=O)c3cccnc3)[C@H](c3ccc(N4CCCCC4)cc3)C[C@@H]21,1.2%,inactive,–
CC(C)CN1C(=O)CN(S(C)(=O)=O)CC1(C)C(=O)NCc1ccccc1 (stereo unspecified),1.1%,inactive,–
O=C(N[C@H]1CC[C@H](CC(=O)N2CCCCC2)O[C@@H]1CO)c1cccc(F)c1,1.6%,inactive,–
COC(=O)Cc1ccc(NC(=S)NCc2ccco2)cc1,0.6%,inactive,–
CCc1nc2ccc(C(=O)Nc3cccc(OC)c3)cn2c1N(CCC(C)C)CCN(C)C,1.2%,inactive,–
CCN(CC)S(=O)(=O)c1ccc(N2CCOCC2)c(NC(=O)c2ccc(=O)n(C)n2)c1,0.1%,inactive,–
COC(=O)C1(C(=O)OC)C[C@H](c2ccccc2)N(Cc2ccccc2OC)[C@@H]1c1ccccc1,1.5%,inactive,–
Oc1ccc2ccc3cccc[n+]3c2c1,0.9%,–,10.9% (active)
C[C@H]1COc2cc(N3CCSCC3)ccc2S(=O)(=O)N1,0.8%,inactive,–
COc1c(C(=O)N2CCCC2)ccc2ccccc12,0.8%,inactive,–
COC(=O)C[C@H]1C=C[C@@H](NS(=O)(=O)c2ccc(C)cc2)[C@@H](CO)O1,2.1%,inactive,–
CO/N=C/CC(=O)c1ccc(OC)cc1,0.8%,inactive,–
OC[C@@H]1CN(Cc2cccs2)C[C@H](n2cnc3c(Nc4ccccc4)ncnc32)O1,1.1%,inactive,–
c1ccc2cc3c(NCCN4CCOCC4)ccnc3cc2c1,8.7%,–,189% (active)
O=C(Nc1cccc2cccnc12)c1ccc2sc([C@H]3C[C@H](O)[C@@H](CO)O3)nc2c1,0.8%,inactive,–
Cc1ccc(-c2csc(NC(=O)C3=COCCO3)n2)cc1C,0%,inactive,–
CCCN(CCC)c1nc2c(C)cccn2c(=O)c1/C=C1/SC(=S)N(Cc2ccco2)C1=O,9.4%,–,389% (active)
Cc1[nH]c2ccccc2c1C(=O)c1cc([C@H](NC(=O)OC(C)(C)C)C(C)C)sc1N,1%,inactive,–
CNc1nc(=O)n(C2CCCO2)cc1C (stereo unspecified),23.7%,–,172% (active)
Cc1nc2c(OCc3cccc(Cl)c3)cccn2c1N(C)CC1CC1,0.4%,inactive,–

# Source: PubChem BioAssay AID624256 (NMMLSC, 2012)
